Values without a mark were called inactive. Records with an inconclusive call do not appear. Activity calls are given as the source filed them. Unless noted, the call rests on the fitted dose curve.

Assay [1] in a line: Nuclear factor erythroid 2-related factor 2/antioxidant responsive element (Nrf2/ARE) small molecule agonists: qHTS cell viability counter screen in human keratinocytes (AID 1919968; active means well fitted cell-killing curve with a large enough effect in the repeat runs; further: nearly all actives have a fitted effect of over 55% in size; further: potency means the concentration at half of the fitted maximal effect). The method, boiled down:
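In human HaCaT keratinocytes stably expressing an ARE-driven luciferase, compound exposure lasted 23 h at 37 C under 5% CO2. Viable cells are quantified with a protease-based fluorogenic reagent (CellTiter-Fluor) read 1 h after addition.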
(In qHTS, concentration-response curves come from the screen itself.)

Assay [2] in a line: Nuclear factor erythroid 2-related factor 2/antioxidant responsive element (Nrf2/ARE) small molecule agonists: luciferase reporter gene qHTS assay in human keratinocytes (AID 1919969). Further: nearly all actives have a fitted effect of over 35% in size.
In assay [3] the target is Gonadotropin-releasing hormone receptor (Homo sapiens) (UniProt P30968). Kind of assay: Human gonadotropin-releasing hormone receptor (GnRHR) small molecule agonists, calcium flux assay in GnRHR-HEK293 cells (AID 1920063). Further: nearly all actives have a fitted effect of over 35% in size. The essentials: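 Intracellular calcium rise is the read-out: engineered human GnRHR HEK293 cells, dye-loaded, are exposed to DMSO-dissolved compounds and fluorescence at Ex/Em 480/540 is tracked for 3 min.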
Sequence of Gonadotropin-releasing hormone receptor (Homo sapiens) (P30968 whole entry, looked up): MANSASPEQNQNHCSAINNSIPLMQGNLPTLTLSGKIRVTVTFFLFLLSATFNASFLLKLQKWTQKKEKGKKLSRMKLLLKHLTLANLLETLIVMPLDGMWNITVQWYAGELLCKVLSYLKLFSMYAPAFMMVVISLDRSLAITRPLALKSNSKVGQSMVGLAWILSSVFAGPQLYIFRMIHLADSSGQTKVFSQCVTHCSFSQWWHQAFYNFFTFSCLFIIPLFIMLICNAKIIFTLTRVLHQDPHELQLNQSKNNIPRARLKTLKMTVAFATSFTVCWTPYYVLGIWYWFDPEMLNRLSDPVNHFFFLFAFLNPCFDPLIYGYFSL
(In general: A change in cytosolic calcium serves as a functional read-out for many receptors and channels.)

Assay [4] in a line: G protein-coupled receptor (GPCR) small molecule agonists, calcium flux assay: HEK293 wild type cell line counter screen (AID 1920065). The essentials:
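Fluorescence intensity signals activation. After overnight (18 h) culture and a 1 h calcium dye load at 37 C, compounds are added by pin tool and the plate read at 480/540 nm for 3 min in 1 s steps.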

The nature of assay [5]: p53 small molecule agonists, cell-based qHTS assay with human liver microsomes: qHTS cell viability counter screen (AID 1963579). Further: nearly all actives have a fitted effect of over 45% in size. Further: potency means the concentration at half of the fitted maximal effect. The method, boiled down: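 HLM-supplemented (0.5 mg/mL final) and NADPH-supplemented (0.5 mg/mL final) p53RE-bla cultures, 4,000 cells per well, were dosed with compounds in DMSO for 16 h at 37 C; luminescent ATP detection (CellTiter-Glo, 30 min, room temperature) quantified surviving cells.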

Assay [6] can be described thus: p53 small molecule agonists, cell-based qHTS assay with rat liver microsomes: qHTS cell viability counter screen (AID 1963580). Further: nearly all actives have a fitted effect of over 45% in size. Further: potency means the concentration at half of the fitted maximal effect. The essentials: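 After the beta-lactamase ratio was read, CellTiter-Glo was added to the same wells and luminescence measured at 30 min; cells had been treated 16 h at 37 C with compounds, rat liver microsomes and NADPH (0.5 mg/mL final each).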

Assay [7] can be described thus: p53 small molecule agonists, cell-based qHTS assay: qHTS cell viability counter screen (AID 1963581). Further: nearly all actives have a fitted effect of over 45% in size. The method, boiled down:
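Luminescence from CellTiter-Glo, reflecting ATP content, serves as the cytotoxicity measure; it is taken after the 2 h reporter substrate step in HCT-116 p53RE-bla cells dosed for 16 h at 37 C.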

Assay [8] deals with 5-hydroxytryptamine receptor 2A (Homo sapiens) (UniProt P28223). Kind of assay: 5-hydroxytryptamine receptor 2A (HTR2A) small molecule antagonists, cell-based qHTS assay (AID 1963586). Further: nearly all actives have a fitted effect of over 45% in size. The method, boiled down:
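CHO cells stably expressing human HTR2A were plated for 18 h at 37 C, then loaded with calcium dye for 1 h. Compounds were preincubated 5 min at room temperature before DOI (4 nM solution) was added. Kinetic fluorescence was read for 3 min.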

Assay [9] has the same target. The assay is described as follows: 5-hydroxytryptamine receptor 2A (HTR2A) small molecule agonists, cell-based qHTS assay (AID 1963587). Further: nearly all actives have a fitted effect of over 30% in size. The method, boiled down:
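CHO cells stably expressing human HTR2A, plated 18 h, loaded with calcium dye 1 h at 37 C. Agonist mode: compounds added and intracellular calcium fluorescence recorded kinetically for 2 min at 1 sec intervals.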

Assay [10] addresses Muscarinic acetylcholine receptor M1 (Homo sapiens) (UniProt P11229). Kind of assay: Cholinergic receptor muscarinic 1 (CHRM1) small molecule antagonists, cell-based qHTS assay (AID 1963588). Further: nearly all actives have a fitted effect of over 40% in size. The method, boiled down:
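Compounds were tested at 15 concentrations in three independent runs. Dye-loaded CHRM1-CHO cells were exposed 5 min at room temperature before stimulation by acetylcholine added at 50nM. Intracellular calcium was read kinetically on FDSS for 3 min.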

Assay [11] has the same target. Kind of assay: Cholinergic receptor muscarinic 1 (CHRM1) small molecule agonists, cell-based qHTS assay (AID 1963589). Further: nearly all actives have a fitted effect of over 35% in size. The essentials:
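Fluorescent calcium dye reports M1 activation in stably transfected CHO cells. Compounds, 15 concentrations, added after 1 h dye loading at 37 C; kinetic reading at 1 sec intervals.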

A short description of assay [12]: cAMP Responsive Elements (CRE) small molecule agonists, cell-based qHTS assay (AID 1963590). The method, boiled down: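 Compound exposure lasted 3 h at 37 C/5% CO2 in CRE-bla HEK 293T cells grown in assay medium with 10% dialyzed FBS and 25 mM HEPES. Reporter signal came from LiveBLAzer B/G FRET substrate, 2 h, room temperature.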
Assay [13] can be described thus: cAMP Responsive Elements (CRE) small molecule antagonists, cell-based qHTS assay (AID 1963591; active means well fitted inhibition curve with a large enough effect in the signal ratio in the repeat runs, not every such curve was filed as active; the % refers to the signal ratio). The method, boiled down: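 Stimulation used NKH477 at a final 0.25 uM for 3 h in compound-treated CRE-bla HEK293T cells, seeded 18 h beforehand. Reporter activity was measured with LiveBLAzer B/G FRET substrate after 2 h at room temperature.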
Assay [14] deals with Beta-2 adrenergic receptor (Homo sapiens) (UniProt P07550). The assay is described as follows: Adrenergic beta2 receptor (ADRB2) small molecule antagonists, cell-based qHTS assay (AID 1963592). Further: series mostly up to about 92 µM; nearly all actives have a fitted effect of over 50% in size. The method, boiled down: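 Assay format: CHO-ADRB2 cells, 18-20hr seeding at 37C/5% CO2, then compound plus 1nM isoproterenol agonist mix for 0.5hr RT. Homogeneous time-resolved fluorescence cAMP detection after 1hr, expressed as 665/615 nm ratio.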
Sequence of Beta-2 adrenergic receptor (Homo sapiens) (P07550 whole entry, looked up): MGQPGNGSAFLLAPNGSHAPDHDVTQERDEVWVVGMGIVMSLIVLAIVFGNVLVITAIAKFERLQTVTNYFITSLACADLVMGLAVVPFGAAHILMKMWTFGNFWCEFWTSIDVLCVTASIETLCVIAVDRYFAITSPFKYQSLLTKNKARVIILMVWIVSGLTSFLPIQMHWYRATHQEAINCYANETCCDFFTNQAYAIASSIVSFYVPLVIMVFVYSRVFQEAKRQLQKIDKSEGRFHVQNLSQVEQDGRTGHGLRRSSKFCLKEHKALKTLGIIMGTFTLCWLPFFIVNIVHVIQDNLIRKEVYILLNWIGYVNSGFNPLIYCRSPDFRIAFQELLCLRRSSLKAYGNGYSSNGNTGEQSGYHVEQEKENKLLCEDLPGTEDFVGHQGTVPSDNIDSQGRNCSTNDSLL

Assay [15] in a line: p53 small molecule agonists, cell-based qHTS assay with rat liver microsomes (AID 1963578). The essentials:
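Compound in DMSO added to p53RE-bla cells 5 h post-plating; rat microsomes/NADPH 0.5 mg/mL final; 16 h, 37 C; LiveBLAzer 2 h RT.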

The nature of assay [16]: p53 small molecule agonists, cell-based qHTS assay (AID 1963582; active means well fitted activation curve with a large enough effect in the signal ratio in the repeat runs, not every such curve was filed as active; the % refers to the signal ratio). The method, boiled down: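 After plating, p53RE-bla cells sat 5 h in the incubator; compounds or DMSO vehicle were pinned in; a 16 h incubation at 37 C followed; FRET substrate was added and, 2 h later at RT, fluorescence was measured.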
The target in assay [17] is D(2) dopamine receptor (Homo sapiens) (UniProt P14416). The assay is described as follows: Dopamine D2 receptor (DRD2) small molecule antagonists, cell-based qHTS assay (AID 1963595; active means well fitted inhibition curve with a large enough effect in the signal ratio in the repeat runs, with a control signal flat; the % refers to the signal ratio; further: potency means the concentration at half of the fitted maximal effect). The essentials: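 Antagonist mode in DRD2-HEK293 cells: after compound addition with 0.1 mM Ro20-1724, cells received quinpirole (12 nM) and NKH477 (200 nM) for 30 min at room temperature; HTRF cAMP read after 1 h detection.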
Sequence of D(2) dopamine receptor (Homo sapiens) (P14416 whole entry, looked up): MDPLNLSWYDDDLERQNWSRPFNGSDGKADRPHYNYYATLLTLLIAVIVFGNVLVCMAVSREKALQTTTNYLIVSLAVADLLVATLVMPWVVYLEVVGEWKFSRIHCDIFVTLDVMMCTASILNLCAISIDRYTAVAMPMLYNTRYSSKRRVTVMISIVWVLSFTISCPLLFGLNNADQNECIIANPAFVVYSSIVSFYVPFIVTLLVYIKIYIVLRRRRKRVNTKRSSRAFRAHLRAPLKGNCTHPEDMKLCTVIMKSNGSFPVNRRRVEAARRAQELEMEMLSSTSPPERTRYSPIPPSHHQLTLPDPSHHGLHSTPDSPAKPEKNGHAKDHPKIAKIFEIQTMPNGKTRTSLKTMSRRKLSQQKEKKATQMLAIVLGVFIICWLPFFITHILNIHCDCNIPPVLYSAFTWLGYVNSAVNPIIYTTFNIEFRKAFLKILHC

For assay [18] the target is unchanged. Kind of assay: Dopamine D2 receptor (DRD2) small molecule agonists, cell-based qHTS assay (AID 1963594). Further: nearly all actives have a fitted effect of over 35% in size. The essentials: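 HEK293 cells stably expressing human DRD2, pre-treated with PDE inhibitor Ro20-1724 (0.1 mM final) and compound 10 min at room temperature, then stimulated with NKH477 (200nM […]) for 30 min. cAMP read by HTRF (665/620 nm).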
Assay [19] has as its target Beta-2 adrenergic receptor (Homo sapiens) (UniProt P07550). Kind of assay: Adrenergic beta2 receptor (ADRB2) small molecule agonists, cell-based qHTS assay (AID 1963593).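 Further: CHO cells stably overexpressing human ADRB2.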 The method, boiled down:
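CHO cells stably over-expressing ADRB2 were plated overnight at 37C, then dosed with compounds plus a stimulation mix containing 100uM IBMX and 25uM Ro-20-1724 for 0.5hr at room temperature. cAMP was measured by HTRF competition, 1hr.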

Sequence of Muscarinic acetylcholine receptor M1 (Homo sapiens) (P11229 whole entry, looked up): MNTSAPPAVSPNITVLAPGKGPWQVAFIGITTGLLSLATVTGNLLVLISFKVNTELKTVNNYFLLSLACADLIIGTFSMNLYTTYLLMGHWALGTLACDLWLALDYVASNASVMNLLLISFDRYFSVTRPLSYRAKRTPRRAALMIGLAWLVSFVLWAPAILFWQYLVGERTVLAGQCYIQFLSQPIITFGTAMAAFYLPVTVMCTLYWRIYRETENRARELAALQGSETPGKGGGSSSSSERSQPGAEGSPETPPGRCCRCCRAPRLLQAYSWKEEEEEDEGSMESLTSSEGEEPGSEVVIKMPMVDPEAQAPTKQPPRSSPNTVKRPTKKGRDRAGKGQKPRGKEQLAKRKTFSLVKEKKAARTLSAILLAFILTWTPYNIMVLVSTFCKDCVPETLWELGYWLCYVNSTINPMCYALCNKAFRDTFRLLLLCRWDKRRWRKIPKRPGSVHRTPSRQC
Sequence of 5-hydroxytryptamine receptor 2A (Homo sapiens) (P28223 whole entry, looked up): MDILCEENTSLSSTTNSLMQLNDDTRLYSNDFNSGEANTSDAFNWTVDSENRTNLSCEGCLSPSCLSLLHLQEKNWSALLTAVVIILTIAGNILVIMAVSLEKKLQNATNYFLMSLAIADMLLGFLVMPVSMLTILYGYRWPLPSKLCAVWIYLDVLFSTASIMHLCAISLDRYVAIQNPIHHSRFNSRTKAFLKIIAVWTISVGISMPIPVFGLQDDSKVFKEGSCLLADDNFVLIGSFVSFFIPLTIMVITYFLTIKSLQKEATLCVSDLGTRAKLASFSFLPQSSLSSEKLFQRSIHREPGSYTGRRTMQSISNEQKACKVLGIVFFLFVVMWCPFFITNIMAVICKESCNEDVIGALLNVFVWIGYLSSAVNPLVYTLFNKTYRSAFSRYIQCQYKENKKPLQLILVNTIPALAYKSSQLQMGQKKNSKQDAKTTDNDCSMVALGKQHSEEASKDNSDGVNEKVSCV

Consider `COC1CCC=CO1` (stereo unspecified), for which the Potency entry in [1], in [2], in assay [3], in assay [4], in assay [5] and in assay [6] was “inactive” in each case. In addition, the Potency result in [7], in [8], in assay [9], in [10], in assay [11] and in assay [12] was “inactive” throughout. Also, the Potency result in assay [13] and in [14] was “inactive” each time.

For the compound `CC(C)Nc1ccc(NC(C)C)c2c1C(=O)c1ccccc1C2=O`, the Potency result in assay [1], in assay [2], in [3], in [4], in [15] and in assay [5] was “inactive” throughout. Besides, the Potency result in [6], in [16], in assay [8], in assay [9], in assay [11] and in assay [12] was “inactive” in each case. The Potency result in assay [14] and in assay [17] was “inactive” throughout.

As to `CC(C)(C)CC(C)(C)c1ccccc1O`, the Potency was 27.4 µM (active) in [1], 41 µM (active) in assay [5], 41 µM (active) in [6] and 61.4 µM (active) in assay [17]. Also, the Potency entry in assay [2], in assay [3], in assay [4], in assay [15], in [10] and in assay [11] was “inactive” each time. The Potency entry in [14] and in assay [18] was “inactive” in each case.

Turning to `O=C(O)[C@@H]1CSCN1`, the Potency entry in assay [1], in assay [2], in assay [3], in [4], in assay [5] and in [6] was “inactive” throughout. Also, the Potency entry in assay [7], in assay [8], in assay [9], in [10], in [11] and in assay [12] was “inactive” in each case. Further, the Potency result in assay [14], in assay [19], in assay [18] and in assay [17] was “inactive” in each case.

For the compound `CC(CO)(CO)[N+](=O)[O-]`, the Potency entry in assay [1], in [2], in [3], in assay [4], in [5] and in [6] was “inactive” in each case. Also, the Potency result in assay [7], in [8], in assay [9], in assay [10], in assay [11] and in assay [13] was “inactive” throughout. Moreover, the Potency result in [14], in assay [19], in assay [18] and in assay [17] was “inactive” throughout.

In the case of `CC(S)C(C)S` (stereo unspecified), the Potency result in [1], in [2], in [3], in assay [4], in assay [15] and in assay [6] was “inactive” throughout. Besides, the Potency result in assay [7], in assay [16], in assay [8], in assay [9], in assay [10] and in [11] was “inactive” each time. Also, the Potency entry in assay [12], in [13], in assay [14], in [19] and in assay [17] was “inactive” in each case.

Turning to `O=Cc1ccccc1Cl`, the Potency result in assay [1], in assay [2], in assay [3], in assay [4], in assay [5] and in assay [6] was “inactive” each time. Moreover, the Potency entry in assay [7], in assay [8], in assay [9], in [10], in assay [11] and in assay [12] was “inactive” each time. Besides, the Potency result in assay [13], in assay [14], in [19], in [18] and in assay [17] was “inactive” throughout.

On to `C[C@]12CCC(=O)C=C1CC[C@H]1[C@@H]3CC[C@](O)(C(=O)CO)[C@@]3(C)C[C@H](O)[C@@]12F`, for which the Potency entry in assay [1], in [2], in assay [3], in [4], in [5] and in [6] was “inactive” throughout. For the same compound, the Potency entry in assay [7], in assay [8], in [9], in assay [10], in [11] and in assay [12] was “inactive” throughout. The Potency entry in assay [13], in assay [14] and in [17] was “inactive” each time.
